CatS block: inhibitors of human cathepsin S, biochemical, compound mixtures. inhibition, %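 (tested at 5 µM per compound within 10-compound mixtures)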. P25774. recombinant cathepsin S, AMC dipeptide fluorescence, pooled mixtures. 0.06% of 62,000 active; in the data active = inhibition above about 32%, passing the limit was not always enough; inconclusive = no clear call, values can overlap the other calls;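 note: 0% = enzyme without compound and 100% = blank without enzyme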
Target sequence (P25774 115-331 limits assumed): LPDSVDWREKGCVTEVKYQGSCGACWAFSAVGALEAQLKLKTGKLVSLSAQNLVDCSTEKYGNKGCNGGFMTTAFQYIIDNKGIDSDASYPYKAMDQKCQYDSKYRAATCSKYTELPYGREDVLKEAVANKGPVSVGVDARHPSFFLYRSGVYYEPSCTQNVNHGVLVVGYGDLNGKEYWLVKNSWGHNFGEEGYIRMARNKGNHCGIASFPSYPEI
CatL block: inhibitors of human cathepsin L, biochemical; inhibition, %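 (tested at 10 µM)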; AID 460, 2006; 0.17% of 58,000 active; purified cathepsin L, fluorogenic substrate, fluorescence; Procathepsin L (Homo sapiens), P07711; in the data active = inhibition above about 45%;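 note: 0% = enzyme with no compound and 100% = no enzyme blank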
Target sequence (P07711 114-288 limits assumed): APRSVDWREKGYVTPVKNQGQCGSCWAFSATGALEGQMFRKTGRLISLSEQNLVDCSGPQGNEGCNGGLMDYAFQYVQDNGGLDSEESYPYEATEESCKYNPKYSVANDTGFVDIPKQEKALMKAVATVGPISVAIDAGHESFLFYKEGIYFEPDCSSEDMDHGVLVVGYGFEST
Target sequence (P07711 292-333 limits assumed): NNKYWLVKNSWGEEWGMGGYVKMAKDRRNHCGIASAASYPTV
CatB inh: human cathepsin B inhibitors, primary screen, biochemical, fluorogenic substrate; P07858; purified cathepsin B, fluorescence; inhibition, %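 (tested at 10 µM)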; 0.1% of 63,000 active; in the data active = inhibition above about 21%;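 note: 0% = enzyme with no compound and 100% = no enzyme blank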
CatB mixtures: cathepsin B inhibitors from pooled compounds, primary screen, biochemical, compound mixtures, AMC fluorescence. P07858. inhibition, %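 (ten-compound pools at 5 µM per compound and 50 µM total)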. Purified cathepsin B, AMC dipeptide fluorescence. 0.06% of 62,000 active; in the data active = inhibition above about 22%, passing the limit was not always enough; inconclusive = no clear call, values can overlap the other calls;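 note: 0% = enzyme without compound and 100% = no enzyme blank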
Her2 expr inh: inhibitors of Her2 protein expression, primary screen, SKBR-3 cells, AlphaScreen, 66K library; SKBR-3 HER2 protein level, 18-24 h; stronger effect = lower value; HER2 level % of control, % at 10 µM; 0.69% of 65,000 active; AID 645, 2007;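 active = HER2 level under 5% of the carrier-only control; inconclusive = no clear call, values can overlap the other calls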;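 note: 100% = DMSO carrier and 0% = 500 nM PU-H71 HSP90 inhibitor; lower value means stronger loss of Her2 protein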
SK-BR-3 tox 24h: SK-BR-3 proliferation inhibitors, primary screen, cell-based, human, 24 h | SK-BR-3 viability, CellTiter-Glo ATP luminescence; stronger effect = lower value | 0.47% of 41,000 active | viability, % at 10 µM;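 active = viability at or below the median of all test compounds minus 3 SD, in both replicates if run twice, cut at about 45% in these data; inconclusive = duplicate replicates that disagree with each other; inactive = viability above that cutoff in every replicate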;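 note: 100% = median untreated cell wells and 0% = median positive control drug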
* = called active by the depositor; u = inconclusive; x = not tested or not shown. Shown are actives, neighbours in structure and some others; about 1.1% of the full set was active somewhere.

SMILES	CatS block	CatL block	CatB inh	CatB mixtures	Her2 expr inh	SK-BR-3 tox 24h
Cc1nnc(NC(=O)c2ccc(S(=O)(=O)N(C)Cc3ccccc3)cc2)o1	9	8	3	-5	77	31*
Cc1nnc2n(-c3ccccc3)c(=O)c3c4c(sc3n12)CCCC4	33	5	0	-1	97	83
N#Cc1c(N2CCCC2)nc(N)c2c(N)nc(N3CCCC3)cc12	59*	18	45*	77*	121	x
O=S(=O)(NCc1ccc2c(c1)OCO2)c1cccc(S(=O)(=O)N2CCOCC2)c1	-21	21	-3	-18	101	82
O=C1C2ON(c3ccccc3)C(c3cccnc3)C2C(=O)N1c1ccc(Cl)c(Cl)c1 (stereo not drawn)	x	8	-2	x	-18*	109
CC1(C)Cc2c(C#N)c(SCC(=O)c3ccccc3)nc(N3CCOCC3)c2CO1	12	15	5	-1	86	x
CCn1c(SCC(=O)C(C)(C)C)nnc1-c1ccccn1	14	7	2	5	91	x
CC(C)N(Cc1nnc(-c2ccccc2Cl)o1)C(=O)c1cccc(C#N)c1	-11	2	7	-2	92	79
O=C(CCN1C(=O)C2C3C=CC(C3)C2C1=O)NCCN1CCCc2ccccc21 (stereo not drawn)	-2	-2	0	0	110	30*
O=C(NCc1ccccn1)c1cn(CCc2ccccc2)nn1	-2	2	4	2	93	92
CCNc1nc(NC(C)C)nc(NS(=O)(=O)c2ccc(Cl)cc2)n1	5	9	-1	-4	105	42*
CCn1c(SCC(=O)C(C)(C)C)nnc1-c1cnccn1	-4	-3	3	4	-19*	x
O=C(CCCCCn1c(=S)[nH]c2cc3c(cc2c1=O)OCO3)N1CCN(C2CCCCC2)CC1	-2	10	3	2	-16*	x
CCCCN1C(=O)c2ccc(C(=O)Nc3c(N)n(CCCC)c(=O)n(C)c3=O)cc2C1=O	2	15	-4	-5	138	104
Cc1c(NC(=O)c2ccc(F)cc2)c(=O)n(-c2ccccc2)n1C	-1	13	5	2	121	x
c1ccc(Nc2ccccc2Nc2ccccn2)nc1	28	4	0	4	153	x
CCOC(=O)c1nnn(-c2nonc2N)c1CN(C)Cc1ccccc1	12	21	1	5	117	69
O=C(NCc1ccco1)c1cccc(S(=O)(=O)N2CCCCC2)c1	13	13	6	7	101	73
O=c1ccc2c(o1)/C(=C/C=C(Cl)Cl)CCC2	5	0	-2	1	114	x
COC(=O)CSc1cc(SCC(=O)OC)c(C#N)c(SCC(=O)OC)c1	-3	-3	-2	-4	2.9*	48
CSCC[C@H](NC(=O)OC(C)(C)C)c1nnc(SCC(=O)Nc2c(C)cccc2C)o1	-26	9	2	-2	94	103
Cc1cc(NC(=O)CCCS(=O)(=O)c2nc(-c3cccs3)cc(C(F)(F)F)n2)no1	-4	4	-2	5	-16*	37*
COc1cccc(CN(Cc2cccnc2)S(=O)(=O)c2ccc(-n3cnnn3)c(C)c2)c1OC	1	6	-1	0	101	114
CCOC(=O)CS(=O)(=O)c1nc(-c2ccccc2)cc(C(F)(F)F)n1	7	6	5	2	-27*	u
CC1(C)SC2[C@H](NC(=O)C(NC(=O)N3CCNC3=O)c3ccccc3)C(=O)N2C1C(=O)O (stereo partly drawn)	13	0	4	4	45	102
SMILES	CatS block	CatL block	CatB inh	CatB mixtures	Her2 expr inh	SK-BR-3 tox 24h
O=C(O)CN1C(=O)c2cccc(Oc3ccc(Cl)cc3)c2C1=O	8	16	0	-5	82	103
CN1CC2=Cc3ccccc3OC23Oc2ccccc2C=C3C1	1	x	1	-2	-7.0*	92
CN1CCN(S(=O)(=O)c2ccc(N3CCN(S(=O)(=O)/C=C/c4ccccc4)CC3)nc2)CC1	15	91*	9	3	130	x
CCn1c(=O)c(C(=O)Nc2nc3ccccc3[nH]2)c(O)c2ccccc21	-3	-16	1	1	0.9*	x
O=C(c1ccc(N2CCOCC2)nc1)N1CCOCC1	6	-9	2	0	128	x
COc1ccccc1N1CCN(c2nc(N)c(C#N)c(CC#N)c2C#N)CC1	1	-3	-2	1	75	114
O=S(=O)(CCSc1nc2ccccc2o1)c1nc2ccccc2s1	-3	-1	-1	1	-14*	u
COc1cccc(-c2nc(C(N)=O)c3[nH]c(=O)n(-c4cccc(Cl)c4)c3n2)c1OC	1	-6	0	-1	97	x
CCC1C(=O)N=C(SCC(=O)Nc2ccc(C(=O)OC)cc2)NC1=O (stereo not drawn)	1	2	-1	0	85	44*
C=CCn1cnc2c(c1=O)c1nc3ccccc3nc1n2/N=C/c1cccc(OC)c1OC	8	25	2	6	96	105
CC1(C)CCCC2=C1CC1C(=O)N(Cc3cccnc3)C(=O)C1C2 (stereo not drawn)	13	5	2	4	-22*	110
CCOC(=O)c1ccc(CNC(=O)Cn2nnc(-c3ccc(C)cc3)n2)o1	11	14	5	2	94	91
N#Cc1nc(COc2ccccc2Cl)oc1N1CCCCCC1	x	10	0	50	92	x
O=C(CN1CCCN(S(=O)(=O)c2ccc(Br)cc2)CC1)Nc1ccc2c(c1)OCO2	3	51*	-2	8	88	75
CCc1nnc(NC(=O)c2ccncc2)s1	-11	12	-2	-1	97	75
CCOC(=O)Cc1c(C)nc2c(-c3cccc(Br)c3)c[nH]n2c1=O	-4	0	-4	-4	78	x
COc1ccc2c(C)nc(Nc3nc(C)cc(C)n3)nc2c1	1	61*	4	-2	95	89
O=C(CSc1nnc(Cn2c(=O)sc3ccccc32)n1-c1ccccc1)Nc1nccs1	7	11	1	-2	83	x
CCCOc1ccc(C(=O)CCN2CCCCC2)cc1	2	-9	-1	0	-20*	85
Cc1nnc(SC(=O)N2c3ccccc3Sc3ccccc32)s1	-13	-5	2	5	0.9*	x
Cc1nnc2ccc(N3CCN(c4ccccn4)CC3)nn12	10	x	51*	6	108	x
COc1ccc(S(=O)(=O)NC(CC(=O)N2CCc3ccccc32)c2ccco2)cc1 (stereo not drawn)	6	49*	0	0	99	x
Cc1nc2sccn2c1-c1nc(C2CC2)c(C(=O)c2ccc3c(c2)NC(=O)CO3)s1	13	-15	2	1	89	x

Screening data (PubChem BioAssay)
